{"source": "ChEMBL document CHEMBL1157539", "about": "“Thousands of chemical starting points for antimalarial lead identification” (Nature, 2010)"}
{"tested_on": "Plasmodium falciparum", "assay": "GSK_TCMDC: Inhibition of Plasmodium falciparum 3D7 in whole red blood cells, using parasite LDH activity as an index of growth. Test compounds present at 2uM", "assay_type": "functional", "units": {"Inhibition": "%"}}
{"smiles": "CC(C)N1CCN(C(CN2CCN(CCCOc3cccc4ccccc34)CC2)c2ccc(F)cc2)CC1.Cl", "note": "(centres undefined)", "Inhibition": 100}
{"smiles": "CC(C)CCN1CCC(Oc2ccc(NC(=O)c3ccsc3)cc2Cl)CC1.O=C(O)C(F)(F)F", "Inhibition": 89}
{"smiles": "CN=c1nc(NN=Cc2ccccc2Cl)[nH]c(=Nc2cccc(C(F)(F)F)c2)[nH]1.Cl", "Inhibition": 84}
{"smiles": "COCCNC(=O)c1ccc(OC2CCN(CC(C)=Cc3ccccc3)CC2)c(Cl)c1", "Inhibition": 94}
{"smiles": "COc1ccc(CN2CCCC(Nc3ccc(F)c(F)c3)C2)c(O)c1", "note": "(centres undefined)", "Inhibition": 95}
{"smiles": "Cl.Oc1ccc(-c2ccccc2)cc1CNC1CCCCC1", "Inhibition": 95}
{"smiles": "COc1ccc(-c2cccc(NC(=O)c3ccc(C#N)cc3)c2)cc1CN(C)CCN(C)C.O=C(O)C(F)(F)F", "Inhibition": 90}
{"smiles": "CC(C)c1ccc(NC(=O)c2cccc(CN3CCCN(CC4CCCCC4)CC3)c2)cc1.O=C(O)C(F)(F)F", "Inhibition": 85}
{"smiles": "Oc1cccc(Nc2nc(NCc3ccco3)c3ccccc3n2)c1", "Inhibition": 100}
{"smiles": "CCCCCCc1cc2cc(-c3csc(C=Cc4ccccc4)n3)c(=O)oc2cc1O", "Inhibition": 96}
{"smiles": "Cc1[nH]c2ccc(-c3ccc(N(C)C)cc3)cc2c(=O)c1Cl", "Inhibition": 97}
{"smiles": "Clc1ccc(Nc2nc(Nc3ccc(Cl)c(Cl)c3)nc(Sc3nc4ccccc4[nH]3)n2)cc1Cl", "Inhibition": 99}
{"smiles": "NC1CCN(c2nc(NCCCc3ccc(O)cc3)nc(NCc3cccc4ccccc34)n2)CC1.O=C(O)C(F)(F)F", "Inhibition": 100}
{"smiles": "O=C(NC1CCCCN(Cc2ccccc2O)C1)c1cc(F)cc(F)c1.O=C(O)C(F)(F)F", "note": "(centres undefined)", "Inhibition": 89}
{"smiles": "COc1ccc2nccc([C@@H](O)CN3CCC(NCc4nc5cc(F)c(F)cc5[nH]4)CC3)c2c1.O=C(O)C(=O)O", "Inhibition": 96}
{"smiles": "CCc1nnc2sc(-c3cccc(NC(=O)c4ccc(C)c([N+](=O)[O-])c4)c3)nn12", "Inhibition": 82}
{"smiles": "Nc1ncnc2nc(-c3ccc(F)cc3)cc(-c3ccc(NC(=O)c4ccccc4)cc3)c12", "Inhibition": 100}
{"smiles": "CCc1cn2c3c(cc(C(=O)N[C@@H](Cc4cc(F)cc(F)c4)[C@H](O)CNC4CC4)cc13)N(C)S(=O)(=O)CC2.O=CO", "Inhibition": 100}
{"smiles": "Cc1c2ccc(N(C)c3ccnc(Nc4ccc5c(c4)nc(NC(C)C)n5C)n3)cc2nn1C.Cl", "Inhibition": 100}
{"smiles": "CN(C)C(CNC(=O)c1cc(-c2ccncc2)c(-c2ccc(NC(=O)Nc3cccc(F)c3)cc2)o1)c1ccccc1.O=C(O)C(F)(F)F", "note": "(centres undefined)", "Inhibition": 100}
{"smiles": "CCOc1cc(C2C(C(=O)OC(C)C)=C(C)NC3=C2C(=O)CC(c2ccc(Cl)cc2)C3)ccc1OC(C)=O", "note": "(centres undefined)", "Inhibition": 90}
{"smiles": "CCCc1cc(OC)c(C[C@H]2c3cc(O)c(Cl)cc3CCN2C)cc1OC.Cl", "Inhibition": 97}
{"smiles": "Cc1cccc2nc(-c3ccc(-c4ccc(NC(=O)Nc5ccsc5)cc4)cc3)[nH]c12", "Inhibition": 100}
{"smiles": "O=c1cc(NCCC(CNCc2cc3ccccc3o2)NCc2cc(Br)cc(Br)c2)[nH]c2ccccc12", "note": "(centres undefined)", "Inhibition": 100}
{"smiles": "CS(=O)(=O)c1ccc(CNCc2ccc(-c3ccc(-c4nc5cc(F)ccc5[nH]4)s3)cc2)cc1.O=C(O)C(F)(F)F", "Inhibition": 100}
{"tested_on": "Plasmodium falciparum", "assay": "GSK_TCMDC: Inhibition of Plasmodium falciparum Dd2 in whole red blood cells, using parasite LDH activity as an index of growth. Test compounds present at 2uM", "assay_type": "functional", "units": {"Inhibition": "%"}}
{"smiles": "Br.CC1(C)NC(N)=NC(=N)N1OCC1CCCCC1", "Inhibition": 97}
{"smiles": "CC(=O)Nc1ccc([N+](=O)[O-])c2c(Br)cccc12", "Inhibition": 0}
{"smiles": "COc1cc2nc(NCCc3ccccc3)nc(N(C)Cc3ccccc3)c2cc1OC", "Inhibition": 58}
{"smiles": "COc1ccc(C=Cc2ccc(-c3c(C)[nH]c(C)c(Cl)c3=O)cc2)cc1OC", "Inhibition": 96}
{"smiles": "CC(C)(CNC(=O)[C@@H]1CCCN(Cc2ccc(Cl)cc2)C1)c1nc(-c2ccc(Cl)c(O)c2)c(-c2ccncc2)[nH]1.Cl", "Inhibition": 37}
{"smiles": "Cc1nnsc1C(=O)Nc1cccc(-c2cccc(-c3nc4cc(F)ccc4[nH]3)c2)c1", "Inhibition": 45}
{"smiles": "O=C(/C=C/c1ccc(Cl)c(Cl)c1)NCCCCCN1CC[C@H](NC(=O)c2ccc3c(c2)OCO3)C1", "Inhibition": 3}
{"smiles": "CCOc1cc(C(=O)NCc2ccc(Cl)c(Cl)c2)ccc1-c1nc2cc(Cl)ccc2[nH]1", "Inhibition": 4}
{"smiles": "CC(CCCC(=O)Nc1ccc(CC(C)NCCc2cccc(Cl)c2)cc1)NCCc1cccc(Cl)c1", "note": "(centres undefined)", "Inhibition": 14}
{"smiles": "COc1cccc2c1CCN(CCN1CCC(NC(=O)c3ccc(-c4cccc(Cl)c4Cl)cc3)CC1)C2", "Inhibition": 38}
{"smiles": "O=C(NCC(NCCCNc1cc(=O)c2ccccc2[nH]1)c1cc(Br)cc(Br)c1)C1=CCCC1", "note": "(centres undefined)", "Inhibition": 48}
{"smiles": "O=C(N[C@@H](Cc1ccccc1)C(=O)NCCN1CCCC1)c1ccc(O)c(-c2ccc(Cl)c(Cl)c2)c1", "Inhibition": 46}
{"smiles": "Cc1c(Cl)cccc1N=C(S)NN=Cc1ccccn1", "Inhibition": 85}
{"smiles": "Cc1ncc(CN2CCC(C(=O)Nc3ccc(-c4nc5ccccc5o4)cc3)CC2)s1", "Inhibition": 92}
{"smiles": "CC(C)N1CCN(C(CN2CCN(CCCOc3cccc4ccccc34)CC2)c2ccc(F)cc2)CC1.Cl", "note": "(centres undefined)", "Inhibition": 75}
{"smiles": "CC(C)CCN1CCC(Oc2ccc(NC(=O)c3ccsc3)cc2Cl)CC1.O=C(O)C(F)(F)F", "Inhibition": 81}
{"smiles": "CN=c1nc(NN=Cc2ccccc2Cl)[nH]c(=Nc2cccc(C(F)(F)F)c2)[nH]1.Cl", "Inhibition": 0}
{"smiles": "COCCNC(=O)c1ccc(OC2CCN(CC(C)=Cc3ccccc3)CC2)c(Cl)c1", "Inhibition": 95}
{"smiles": "COc1ccc(CN2CCCC(Nc3ccc(F)c(F)c3)C2)c(O)c1", "note": "(centres undefined)", "Inhibition": 83}
{"smiles": "Cl.Oc1ccc(-c2ccccc2)cc1CNC1CCCCC1", "Inhibition": 100}
{"smiles": "COc1ccc(-c2cccc(NC(=O)c3ccc(C#N)cc3)c2)cc1CN(C)CCN(C)C.O=C(O)C(F)(F)F", "Inhibition": 18}
{"smiles": "CC(C)c1ccc(NC(=O)c2cccc(CN3CCCN(CC4CCCCC4)CC3)c2)cc1.O=C(O)C(F)(F)F", "Inhibition": 59}
{"smiles": "Oc1cccc(Nc2nc(NCc3ccco3)c3ccccc3n2)c1", "Inhibition": 74}
{"smiles": "CCCCCCc1cc2cc(-c3csc(C=Cc4ccccc4)n3)c(=O)oc2cc1O", "Inhibition": 75}
{"smiles": "Cc1[nH]c2ccc(-c3ccc(N(C)C)cc3)cc2c(=O)c1Cl", "Inhibition": 96}
{"smiles": "Clc1ccc(Nc2nc(Nc3ccc(Cl)c(Cl)c3)nc(Sc3nc4ccccc4[nH]3)n2)cc1Cl", "Inhibition": 100}
{"smiles": "NC1CCN(c2nc(NCCCc3ccc(O)cc3)nc(NCc3cccc4ccccc34)n2)CC1.O=C(O)C(F)(F)F", "Inhibition": 2}
{"smiles": "O=C(NC1CCCCN(Cc2ccccc2O)C1)c1cc(F)cc(F)c1.O=C(O)C(F)(F)F", "note": "(centres undefined)", "Inhibition": 52}
{"smiles": "COc1ccc2nccc([C@@H](O)CN3CCC(NCc4nc5cc(F)c(F)cc5[nH]4)CC3)c2c1.O=C(O)C(=O)O", "Inhibition": 36}
{"smiles": "CCc1nnc2sc(-c3cccc(NC(=O)c4ccc(C)c([N+](=O)[O-])c4)c3)nn12", "Inhibition": 46}
{"smiles": "Nc1ncnc2nc(-c3ccc(F)cc3)cc(-c3ccc(NC(=O)c4ccccc4)cc3)c12", "Inhibition": 97}
{"smiles": "CCc1cn2c3c(cc(C(=O)N[C@@H](Cc4cc(F)cc(F)c4)[C@H](O)CNC4CC4)cc13)N(C)S(=O)(=O)CC2.O=CO", "Inhibition": 99}
{"smiles": "Cc1c2ccc(N(C)c3ccnc(Nc4ccc5c(c4)nc(NC(C)C)n5C)n3)cc2nn1C.Cl", "Inhibition": 100}
{"smiles": "CN(C)C(CNC(=O)c1cc(-c2ccncc2)c(-c2ccc(NC(=O)Nc3cccc(F)c3)cc2)o1)c1ccccc1.O=C(O)C(F)(F)F", "note": "(centres undefined)", "Inhibition": 99}
{"smiles": "CCOc1cc(C2C(C(=O)OC(C)C)=C(C)NC3=C2C(=O)CC(c2ccc(Cl)cc2)C3)ccc1OC(C)=O", "note": "(centres undefined)", "Inhibition": 20}
{"smiles": "CCCc1cc(OC)c(C[C@H]2c3cc(O)c(Cl)cc3CCN2C)cc1OC.Cl", "Inhibition": 98}
{"smiles": "Cc1cccc2nc(-c3ccc(-c4ccc(NC(=O)Nc5ccsc5)cc4)cc3)[nH]c12", "Inhibition": 70}
{"smiles": "O=c1cc(NCCC(CNCc2cc3ccccc3o2)NCc2cc(Br)cc(Br)c2)[nH]c2ccccc12", "note": "(centres undefined)", "Inhibition": 94}
{"smiles": "CS(=O)(=O)c1ccc(CNCc2ccc(-c3ccc(-c4nc5cc(F)ccc5[nH]4)s3)cc2)cc1.O=C(O)C(F)(F)F", "Inhibition": 97}
